# “And” between values parts separate entries of the source, which are not always exact repeats. Equal values may be shown once. The whole screen tested about 350,000 compounds, of which about 600 (0.17%) were called active. The entries come from a sample that favours actives as a whole. Unmarked numbers belong to inactive results.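 Rule for the calls: active = every replicate shows inhibition of at least 40%; inconclusive = mean inhibition at least 40% but some replicate below; inactive = the rest.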
# Test: inhibitors of PGC1a acetylation signal, primary screen, cell-based, U2OS, AlphaScreen, inhibitor mode (AID 651687);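 note: 0% = neutral control wells and 100% = positive control wells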
# Settings: AlphaScreen anti-acetyl-lysine, at 15.6 µM, stronger effect = higher value, with virally co-expressed GCN5 acetyltransferase
row,SMILES,inhibition
1,CN(C)Cc1cn(CC[C@H]2CC[C@@H](NS(=O)(=O)c3ccccc3)[C@H](CO)O2)nn1,-1.22%
2,CCCNC(=O)C[C@H]1CC[C@@H]2[C@H](COC[C@H](O)CN2CC2CCCCC2)O1,-2.1%
3,C[C@H](CO)N1C[C@H](C)[C@@H](CN(C)C(=O)Cc2ccccn2)Oc2cc(-c3cccc(C(=O)N(C)C)c3)ccc2S1(=O)=O,0.377%
4,C[C@@H]1CN([C@@H](C)CO)C(=O)c2cc(NC(=O)c3ccncc3)ccc2O[C@@H]1CN(C)S(C)(=O)=O,6.79%
5,CO[C@H]1CN(C)C(=O)c2ccc(NC(=O)NC(C)C)cc2OC[C@@H](C)N(C(=O)CN(C)C)C[C@H]1C,9.74%
6,COc1ccc(NC(=O)CN2C(=O)NC(C)(c3ccccc3)C2=O)cn1 (configuration not stated),0.857%
7,O=C(C[C@@H]1CC[C@@H](NS(=O)(=O)c2ccccc2)[C@H](CO)O1)NCc1ccc(Cl)c(Cl)c1,-0.169%
8,Cc1[nH]c(=O)c(C(=O)/C=C/c2ccccc2)c2c1CCCC2,53.2% (active)
9,C[C@@H]1CN([C@@H](C)CO)S(=O)(=O)c2ccc(-c3cccc(F)c3)cc2O[C@@H]1CN(C)S(=O)(=O)c1ccccc1,5.85%
10,C[C@@H]1CCCCO[C@@H](CN(C)C(=O)C2CCCCC2)[C@H](C)CN([C@H](C)CO)C(=O)c2cc(NC(=O)c3ccccc3)ccc2O1,-4.75%
11,Cc1noc(C)c1NC(=O)Nc1ccc2c(c1)C(=O)N([C@H](C)CO)C[C@@H](C)[C@@H](CN(C)S(=O)(=O)c1ccc(Cl)cc1)OCCCC[C@H](C)O2,0.953%
12,CCOC(=O)c1ccc2[nH]c3c(c2c1)CCCC3NC=O (configuration not stated),5%
13,COc1ccc(NS(=O)(=O)c2ccc(F)cc2F)cn1,0.335%
14,O=C(C[C@H]1C=C[C@H](NC(=O)c2cnccn2)[C@@H](CO)O1)NCc1ccccc1F,-5.81%
15,CC(C)NC(=O)N(C)C[C@H]1OCCCC[C@H](C)Oc2ccc(NS(=O)(=O)c3cccs3)cc2C(=O)N([C@H](C)CO)C[C@@H]1C,-3.81%
16,COCCCNC(=O)[C@@]1(Cc2ccccc2)COC(c2ccc(OCCCO)cc2)=N1,4.46%
17,O=C(N/N=C\c1cc2c(cc1Cl)OCO2)c1ccc(Br)s1,-10.7%
18,Cc1ccc(S(=O)(=O)N2C[C@H](O)COC[C@@H]3O[C@@H](CC(=O)NCC4CCCCC4)CC[C@H]32)cc1,-0.708%
19,CO[C@@H]1CN(C)C(=O)c2ccc(NC(=O)NC(C)C)cc2OC[C@H](C)N(Cc2ccc(-c3ccccn3)cc2)C[C@H]1C,-3.93%
20,COc1ccc(NC(=O)N2CC(=O)N3[C@H](CO)[C@@H](c4ccc(-c5ccc(C)cc5)cc4)[C@H]3C2)cc1,5.16%
21,C[C@H](CO)N1C[C@H](C)[C@H](CN(C)Cc2ccc(C(=O)O)cc2)Oc2ccc(NC(=O)NC3CCCCC3)cc2C1=O,6.53%

row,SMILES,inhibition
1,CN1CCN(C(=O)C[C@H]2CC[C@H]3[C@@H](COC[C@H](O)CN3CC3CCOCC3)O2)CC1,0.0455%
2,C[C@@H](NC(=O)C[C@H]1CC[C@H]2[C@@H](COC[C@@H](O)CN2C(=O)Nc2ccccc2)O1)c1ccccc1,6.72%
3,N#Cc1ccc(-c2ccc([C@@H]3[C@H]4CNC[C@@H]3N4Cc3ccc4c(c3)OCO4)cc2)cc1,48.1% (active)
4,O=C(c1ccncc1)N1CC2(C1)[C@@H](c1ccccc1)[C@H](CO)N2C(=O)c1ccncc1,6.1%
5,C[C@H](CO)N1C[C@H](C)[C@@H](CN(C)S(=O)(=O)c2cccs2)OCc2ccccc2-c2ccccc2C1=O,-0.156%
6,Cc1noc(C)c1C(=O)N(C)C[C@H]1OCc2ccccc2-c2c(n(C)c3ccccc23)C(=O)N([C@@H](C)CO)C[C@H]1C,-20.6%
7,C[C@@H]1CN([C@H](C)CO)C(=O)c2cc(C#Cc3cccc(F)c3)cnc2O[C@H]1CN(C)Cc1ccccn1,-11.1%
8,C[C@H](CO)N1C[C@H](C)[C@H](CN(C)Cc2ccccn2)Oc2ncc(C#CCc3ccccc3)cc2C1=O,-0.518%
9,Cc1noc(C)c1NC(=O)Nc1ccc2c(c1)CC(=O)N([C@@H](C)CO)C[C@@H](C)[C@H](CN(C)C(=O)NC1CCCCC1)O2,0.249%
10,COCC(=O)Nc1ccc2c(c1)OC[C@@H](C)N(C(=O)c1cnccn1)C[C@H](C)[C@@H](OC)CN(C)C2=O,-1.16%
11,COCC(=O)N1[C@H](CO)[C@@H](c2ccccc2)C12CN(Cc1cc(F)ccc1F)C2,3.15%
12,NC(=NC(=O)c1ccccc1)N1CCOCC1,84.1% (active)
13,O=C(C[C@@H]1C=C[C@@H](NS(=O)(=O)c2ccc(F)cc2)[C@@H](CO)O1)NCCN1CCCCC1,4.96%
14,C[C@@H]1CN([C@@H](C)CO)C(=O)c2cc(NC(=O)CCCCCC(=O)Nc3ccccc3N)ccc2O[C@@H](C)CCCCO[C@@H]1CN(C)CC1CCCCC1,3.98%
15,CCCN(C)C[C@H]1Oc2ncc(-c3ccccc3OC)cc2C(=O)N([C@H](C)CO)C[C@H]1C,7.87%
16,Clc1ccc(C[n+]2cc(-c3ccccc3)n3c2CCC3)cc1,-17.2%
17,C[C@@H]1CN([C@H](C)CO)S(=O)(=O)c2ccc(-c3ccc(C(=O)N(C)C)cc3)cc2O[C@@H]1CN(C)C(=O)Nc1ccccc1F,-11.4%
18,C[C@@H](NC(=O)C[C@@H]1CC[C@@H]2[C@H](COC[C@@H](O)CN2C(=O)Nc2cccc(F)c2)O1)c1ccccc1,0.238%
19,O=C(c1snnc1-c1ccccc1)N1CCOCC1,17.2%
20,Cc1noc(C)c1NC(=O)N(C)C[C@H]1OCCCC[C@H](C)Oc2ccc(NC(=O)Cc3ccccc3)cc2C(=O)N([C@H](C)CO)C[C@@H]1C,0.037%
21,COc1cc(NC(=O)c2cncc(-c3ccc(C#N)cc3)c2)cc(C(=O)Nc2cccc(C(F)(F)F)c2)c1,4.55% and 7.38%

# Reference: PubChem BioAssay AID651687 (Broad Institute, 2012)
